Source: PubChem
Hits are enriched below; roughly 11% of the tested compounds scored in any of these assays.
PNC assembly inh – inhibitors of perinucleolar compartment assembly. PC3M PTB-GFP, PNC prevalence imaging, 16 h; hits give low values. activity change (PNC), negative = inhibition, % at 10 µM. 140,000 compounds, 3.1% hits. AID 2417;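 active means readout at or below -70, meaning at least 70% loss of cells showing the perinucleolar compartment, a nuclear body marking cancer cells; inconclusive means readout between -30 and a set limit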;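 further: plate controls were DMSO wells for no effect and camptothecin positive control wells for full effect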
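Read-out is percentage of cells bearing a perinucleolar compartment, from automated 20x imaging of fixed, Hoechst-stained PC3M PTB-GFP cells. Cells were seeded 4 h, then exposed 16 h to compound (23 nl of library stock) in duplicate plates.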
HPGD block – inhibitors of human 15-hydroxyprostaglandin dehydrogenase (HPGD). purified HPGD, NADH fluorescence kinetic, PGE2 substrate. 150,000 compounds, 4.3% hits. Potency, µM, for the others: at the top dose activity change, negative = inhibition, usual class: inhibitors. P15428; further: potency means the concentration at half of the fitted maximal effect
Target sequence (P15428 whole entry, looked up): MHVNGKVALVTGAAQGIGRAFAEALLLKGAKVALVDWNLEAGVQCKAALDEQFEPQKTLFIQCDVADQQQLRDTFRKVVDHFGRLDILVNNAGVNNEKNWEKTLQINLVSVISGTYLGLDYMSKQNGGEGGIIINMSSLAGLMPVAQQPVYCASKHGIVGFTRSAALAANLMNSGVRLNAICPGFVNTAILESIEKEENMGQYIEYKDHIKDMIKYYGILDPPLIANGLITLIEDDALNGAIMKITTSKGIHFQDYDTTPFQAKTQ
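20 nM HPGD preincubated 15 min at room temperature with compound in 50 mM Tris-HCl pH 8, 0.01% Tween 20. Started with 1 mM NAD+ and 30 uM prostaglandin E2; NADH fluorescence (360/450 nm) read 5 times over 30-s intervals, last minus first.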
IMPase cell inh – membrane-permeable compound that blocks inositol monophosphatase; inhibition (IP1 accumulation), % at 46.1 µM; AID 901; 120,000 tested, under 10 active; CHO-M1 cells, IP1 accumulation, HTRF TR-FRET ratio; active means well fitted curve in the direction sought with a large enough effect in the signal ratio, not every such curve was filed as active; inconclusive means small, poorly fitted or top-dose-only effect, or a change in a side signal; inactive means no such curve, though single readings can be large or run the other way; the % refers to the signal ratio;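 further: cells stimulated with carbachol in lithium chloride buffer; plate controls were DMSO basal wells for no effect and reference inhibitor wells for full effect; higher means more IMPase inhibition seen as more IP1 and lower FRET ratio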
Target sequence (P97697 whole entry, looked up): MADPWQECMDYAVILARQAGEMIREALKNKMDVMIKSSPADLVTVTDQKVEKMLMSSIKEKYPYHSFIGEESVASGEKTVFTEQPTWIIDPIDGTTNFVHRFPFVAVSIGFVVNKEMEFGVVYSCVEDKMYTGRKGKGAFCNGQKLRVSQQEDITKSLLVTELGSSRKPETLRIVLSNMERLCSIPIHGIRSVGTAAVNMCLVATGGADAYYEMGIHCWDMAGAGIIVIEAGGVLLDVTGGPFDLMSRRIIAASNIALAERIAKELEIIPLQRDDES
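Carbachol-driven Gq signalling in CHO-M1 cells (2000/well) generates IP1. Compounds that block IMPase raise IP1 and so reduce the FRET signal from Eu-anti-IP1 and d2-IP1 after a 10 min room-temperature lysis.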
NPSR antagonist – antagonists of human neuropeptide S receptor cAMP signaling; CHO-NPSR cells, cAMP TR-FRET, antagonist mode; Potency, µM (doses to about 38.3 µM), for inactives: at the highest dose activity change, negative = inhibition, hits mostly inhibitors; AID 1461; Q6W5P4; 220,000 compounds, 1% hits; active means well fitted curve in the direction sought with a large enough effect; inconclusive means small, poorly fitted or top-dose-only effect, or another doubt; inactive means no such curve, though single readings can be large; an effect the other way counts as inactive or inconclusive; further: potency means the concentration at half of the fitted maximal effect; nearly all actives have a fitted effect of over 50% in size
ALDH1A1 block – ALDH1A1 (human) enzyme inhibition. AID 1030. 220,000 compounds, 7.3% hits. Purified ALDH1A1, NADH fluorescence, propionaldehyde substrate. Potency, µM (highest dose often 75.3 µM), without a hit: top-dose activity, negative = inhibition, hits mostly inhibitors;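 further: potency means the concentration at half of the fitted maximal effect; plate controls were no enzyme wells and a reference inhibitor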
IMPase Li cell – IMPase inhibition in cells with lithium potentiation; CHO-M1 cells, IP1 TR-FRET (IP-One), carbachol + lithium; Potency, µM (series often up to 59.4 µM), for inactives: at the highest dose activity, negative = IMPase inhibition, hits mostly inhibitors; 210,000 compounds, 0.35% hits; AID 1457; active means well fitted curve in the direction sought with a large enough effect; inconclusive means small, poorly fitted or top-dose-only effect, or another doubt; inactive means no such curve, though single readings can be large; an effect the other way counts as inactive or inconclusive;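 further: IP1 builds up when IMPase is blocked and the TR-FRET signal falls; potency means the concentration at half of the fitted maximal effect; plate controls were basal vehicle for no effect and high inhibitor control for full effect; nearly all actives have a fitted effect of over 50% in size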
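Concentration–response in CHO-M1 cells, lithium-potentiated; 30 min at 37C. IP1 detected by competitive TR-FRET after 10 min lysis at RT. Hill-fitted AC50.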
Starred values were filed as active, the others as inactive; ? = inconclusive; / = not tested or not shown; ! = a repeat was not active; [ ] = remark or other dose. Unless noted, the call rests on the fitted dose curve; in most records, active means well fitted inhibition curve with a large enough effect (not every such curve was filed as active); inconclusive means small, poorly fitted or top-dose-only effect, or another doubt; inactive means no such curve, though single readings can be large or run the other way. Unless noted, on the % scale 0 is the no-effect control and ±100 the full control effect.

SMILES	PNC assembly inh	HPGD block	IMPase cell inh	NPSR antagonist	ALDH1A1 block	IMPase Li cell
COc1ccc(OCCCC(=O)NCc2ccco2)cc1	24.2	?	1.3	-3.6%[46.1 µM]	0.7%	1.3%
O=[N+]([O-])c1ccc(Cl)c(/C=N/n2c(COc3ccccc3)n[nH]c2=S)c1	15.2	8.91µM*	/	-7.2%	14.1µM*	6.6%
COc1ccccc1NC(=O)C1CCCN(c2nc(C)cc(C)n2)C1 (configuration not stated)	25.1	-11.1%	6.9	-15.9%[46.1 µM]	?	6.3%
Cc1nc2ccccn2c1-c1csc(NCc2ccco2)n1	14.6	?	6.5	-13.3%[46.1 µM]	22.4µM*	13.3%[38.3 µM]
Cc1ccc(-c2csc3ncnc(N4CCN(C(=O)c5ccccc5)CC4)c23)cc1	?	-15.4%	9.2	?	12.6µM*	29.5%[38.3 µM]
COCCCn1c(C)nnc1SCc1ccc(C(C)(C)C)cc1	/	/	/	-6.3%	2.6%	5.7%
COc1cccc(C(=O)Oc2cc3c4c(c2)C(C)=CC(C)(C)N4C(=O)C3=O)c1	46.7	28.2µM*	16.7	2.2%[46.1 µM]	8.91µM*	14.0%[38.3 µM]
O=C(NC(=S)NCc1ccccc1)c1ccccc1	/	/	/	-30.1%	?	-4.0%
CC1(C)CC2CC(C)(CN2C(=O)COC(=O)Cn2[nH]c(=O)c3ccccc3c2=O)C1 (configuration not stated)	-88.0*	-10.5%	6.4	-11.2%[46.1 µM]	-0.8%	11.7%[38.3 µM]
O=C(CCNS(=O)(=O)c1ccc(Br)cc1)NCc1ccc2c(c1)OCO2	6.7	/	?	-5.9%[46.1 µM]	0.2%	/
CN/C(=C\[N+](=O)[O-])NCCSCc1ccc(CN(C)C)o1	/	-8.2%	9.3	-3.8%[46.1 µM]	-4.9%	7.8%
O=C(NC(NC(=S)Nc1c(Cl)cccc1Cl)C(Cl)(Cl)Cl)OCc1ccccc1 (configuration not stated)	?	-12.9%	/	-39.8%	10µM*	15.5%
Cc1cccc(Nc2nnc(SCC(=O)Nc3cccc(S(=O)(=O)N4CCCCC4)c3)s2)c1	13.3	20µM*	/	-16.1%	?	4.8%
CCCC(C)c1nnc(NC(=O)CN2C(=O)c3ccccc3C2=O)s1 (configuration not stated)	/	/	/	0.0%	28.2µM*	4.0%
C=C1c2cccc(O)c2C(O)=C2C(=O)[C@@]3(O)C(O)=C(C(N)=O)C(=O)[C@@H](N(C)C)[C@@H]3[C@@H](O)[C@H]12	/	10µM*	-0.6[20.6 µM]	/	5.9%[20.9 µM]	-3.2%
CN(C)c1ccc(CN(C(=O)C2COc3ccccc3O2)C2CCS(=O)(=O)C2)cc1 (configuration not stated)	11.1	/	5.1	-21.3%[46.1 µM]	4.47µM*	/
CN(C)c1ccc(/C=C(\C#N)c2ccccc2)cc1	/	/	/	-15.1%	?	/
CN(C(=O)c1ccccc1)c1ccc(OCC(=O)NC2CCS(=O)(=O)C2)cc1 (configuration not stated)	-12.8	-14.8%	?	0.9%[46.1 µM]	14.1µM*	-5.1%[38.3 µM]
COc1ccc(N2C(S)=C(C#N)C(=O)NC2c2ccc(OC)c(OC)c2)cc1 (configuration not stated)	/	/	/	1.6%	?	-3.8%
CN1c2ccccc2C(C)(C)C12CC(c1ccc(S(=O)(=O)N3CCCCC3)cc1)=NO2 (configuration not stated)	?	-8.2%	/	3.8%	10.5%	-8.5%
N#Cc1ccc(-c2ccc(OCC(=O)NCCCN3CCCC3=O)cc2)cc1	/	/	/	-5.3%	-9.2%	-3.3%
COC(=O)CSc1nc2ccccc2n1CC(=O)N(C(C)C)C(C)C	6.4	/	7.0	-5.3%[46.1 µM]	0.4%	/
COc1cc(NS(C)(=O)=O)c(OC)cc1NC(=O)c1ccccc1	?	-7.1%	11.3	-6.3%[46.1 µM]	25.1µM*	26.2%[38.3 µM]
COc1ccc(-c2noc(CCC(=O)Nc3ccc4c(c3)OCCO4)n2)cc1	-15.1	-25.5%	17.6	-24.4%[46.1 µM]	?	40.7%[38.3 µM]
NC(=O)c1cc[n+](CC2=C(C(=O)O)N3C(=O)C(NC(=O)C(c4ccccc4)S(=O)(=O)[O-])C3SC2)cc1 (configuration not stated)	/	31.6µM*	/	/	?	2.1%
SMILES	PNC assembly inh	HPGD block	IMPase cell inh	NPSR antagonist	ALDH1A1 block	IMPase Li cell
COCc1ccc([C@@H]2C[C@H]3CN(Cc4ccccc4C)C(=O)[C@]34CCCN24)o1	/	/	/	33.9%	20µM*	24.5%
O=C(NCC1CCCO1)c1ccc2c(c1)OCO2 (configuration not stated)	53.8	2µM*	7.7	-7.3%[46.1 µM]	-0.2%	-5.2%[38.3 µM]
Fc1ccc(CNCc2ccccc2Cl)cc1	/	/	/	1.5%	11.2µM*	-3.0%
O=C(O/N=C\c1ccc(N2CCCCC2)c([N+](=O)[O-])c1)c1c(F)cccc1F	23.3	-19.9%	5.2	-19.0%[46.1 µM]	17.8µM*	11.1%[38.3 µM]
CN(C)C(=O)CSc1nnc(-c2cnccn2)n1C	325.3	-17.5%	8.7	-6.4%[46.1 µM]	-0.7%	-3.8%
CC(C)Cc1cc(C(=O)Nc2cc(Cl)ccc2Cl)no1	6.9	14.1µM*	4.3	5.3%[46.1 µM]	-5.0%	28.4%[38.3 µM]
COc1ccc(C(=O)Nc2cc(C(=O)c3ccccc3)c(C)oc2=O)cc1	-6.4	-11.0%	8.3	?	20µM*	-1.8%[38.3 µM]
O=P(c1ccccc1)(c1ccccc1)c1nc(-c2ccc(Cl)cc2)oc1N1CCOCC1	/	/	/	10µM*	?	-0.1%
CC1(C)C(=O)Nc2ccccc2N1C(=O)COC(=O)c1cc(S(=O)(=O)N2CCOCC2)ccc1F	/	/	/	-4.8%	-2.3%	-6.2%
Cc1cccc(CNc2ccnc(-c3ccc(N(C)C)cc3)n2)c1	/	?	/	/	?	-1.0%
C/C(=N\NC(=O)CNc1ccccc1)c1ccccc1	/	/	/	7.1%	3.6%	-0.3%
O=C(Nc1ccc(F)cc1)C(c1ccccc1)N1CCN(S(=O)(=O)c2c(F)cccc2F)CC1 (configuration not stated)	0.1	-8.5%	/	-6.8%	7.94µM*	0.9%
O=C(Nc1cccc(Cl)c1)c1cccc(Oc2ccc([N+](=O)[O-])cc2Cl)c1	-3.6	-4.4%	/	-56.2%	10µM*	5.7%
Cc1noc(C)c1S(=O)(=O)N1CCC(C(=O)c2ccccc2)CC1	/	/	/	4.0%	4.8%	/
CCc1nc(C)cn1S(=O)(=O)c1cc(C)c(OC)cc1C	-12.0	6.2%	-3.7	-3.9%[46.1 µM]	10.1%	-3.2%[38.3 µM]
CCOC(=O)N1CCC(N(CCN(C)C)C(=S)Nc2ccc(Oc3ccccc3)cc2)CC1	/	/	/	-42.7%	?	9.1%
Cc1ccc2c(nc3s/c(=C/c4cccs4)c(=O)n32)c1C	7.1	28.2µM*	-3.2	-9.3%[46.1 µM]	14.1µM*	5.7%[38.3 µM]
O=C(O)C1CCCN1S(=O)(=O)c1ccc2ccccc2c1 (configuration not stated)	-100.0*	?	3.2	1.8%[46.1 µM]	79.1%	-11.1%
CCOC(=O)N1CCN(C(=O)c2ccc(NC(=O)CC)cc2)CC1	2.1	?	4.6	2.2%[46.1 µM]	5.9%	4.2%[38.3 µM]
CC(=O)C1=C(C)NC(SCC(=O)c2ccccc2)=C(C#N)C1CC(C)C (configuration not stated)	5.9	31.6µM*	?	-5.2%[46.1 µM]	7.08µM*	10µM*
CC(=O)C1=C(C)NC(SCC(=O)c2ccc(Cl)cc2)=C(C#N)C1c1ccco1 (configuration not stated)	28.5	31.6µM*	9.9	?	20µM*	25.5%[38.3 µM]
